# In PubChem BioAssay AID488913 (National Center for Advancing Translational Sciences (NCATS), 2010):
# “And” between values parts separate entries of the source, which are not always exact repeats. Identical values can stand only once. Results filed as inconclusive are left out. The source made the active and inactive calls. Calls follow the shape of the dose curve; as a rule, active = well fitted inhibition curve with a large enough effect; inconclusive = small, poorly fitted or top-dose-only effect, or effect the other way; inactive = no such curve, though single readings can be large or run the other way.
# Assay: Confirmation Concentration-Response Assay for lipid storage modulators: for probe SAR
# Details: Drosophila S3 cells, BODIPY lipid droplet fluorescence, 18-24 h; series mostly up to 46.1 µM
# From the text: NIH Molecular Libraries Probe Production Centers Network [MLPCN] NIH Chemical Genomics Center [NCGC] MLPCN Grant: 1 R03 MH085686-01 Assay Submitter (PI): Beller, Mathias; Max-Planck-Institut fur Biophysikalische Chemie NCGC Assay Overview: Storing lipids as a reservoir for energy or the anabolism of elementary metabolites is a common feature of probably all cells and is conserved from bacteria to humans. The universal cellular lipid storage organelle is the so-called lipid storage droplet (LD). Although ubiquitous, LDs share a simple structure composed of a hydrophobic core that harbors the storage lipids, which is shielded by a droplet-specific phospholipid monolayer to which proteins are attached. The current model of LD biogenesis involves an incorporation of the lipid core into the membrane leaflets of the endoplasmic reticulum (ER) followed by a subsequent budding-like maturation of a LD, which ultimately pinches off. Once released, LD volume can increase by localized lipogenesis or fusion of existing droplets. Storage lipids are re-mobilized enzymatically by lipase activity. Lipase regulation in the adipocyte is heavily studied and involves multiple components including catecholamine signaling, the LD-associated proteins Perilipin and comparative gene identification-58 (CGI-58) and at least two lipases named hormone sensitive lipase (HSL) and adipocyte triglyceride lipase (ATGL). LD regulation outside of the adipocyte is poorly understood and only few components are known. However, there is an urgent need to learn more about ectopic fat depots as mislocalized storage of lipids, for example in the liver or muscle, is an eminent health problem associated with insulin resistance or the metabolic syndrome. We developed a laser-scanning cytometer assay to enable 1,536-well screening and combined the results of the small molecules screen with an RNAi database based on lipid storage.
# We dispensed 4 uL of cells at 1.25 x 10^6 cells/mL into LoBase Aurora COC 1,536-well plates (black walled, clear bottom) with a bottle-valve solenoid-based dispenser (Aurora) to obtain 5,000 cells/well. Triacsin C (Sigma-Aldrich T-4540), an inhibitor of long-chain fatty acyl CoA synthetase that blocks synthesis of triglycerides, was used as a positive control for lipid under-storage. A total of 23 nL of compound solution of different concentrations were transferred to the assay plates using a Kalypsys pin tool equipped with a 1,536-pin array containing 10-nL slotted pins (FP1S10, 0.457-mm diameter, 50.8 mm long; V&P Scientific). One microliter of oleic acid (400 uM) was added, and the plate was lidded with stainless steel rubber gasket lined lids containing pinholes. After 18-24 h incubation at 24 degree Celsius and 95% humidity, 4 uL of the dyes BODIPY 493/503 (Molecular Probes) and the Cell Tracker Red CMTPX dye (Molecular Probes) were added to the wells to stain lipid droplets and enumerate cell number, respectively. Fluorescence was detected by excitation of the fluorophores with a 488-nm laser on an Acumen Explorer (TTP Lab Tech). The total intensity in channel 1 (500-530 nm) reflected lipid droplet accumulation. Cells were detected using channel 3 (575- 640 nm) with 5-um width and 100-um depth filters. The ratio of the total intensity in PMT channel 1 over total intensity of channel 3 was also calculated. Percent activity was computed relative to an internal control (100% inhibited lipid droplet deposition due to the presence of 20 uM Triacsin C), which was added to 32 wells/plate.
row,SMILES,Potency
1,O=C(NCCc1ccc(O)c(O)c1)c1cc2sccc2n1Cc1ccccc1,inactive
2,O=C(NC1CCCc2c1cnn2-c1ccc(F)cc1F)c1ccc2cc[nH]c2c1 (stereo not given),7.71 µM (active)
3,O=C(NC1CCCc2c1cnn2-c1ccccc1F)c1ccc2ncccc2c1 (stereo not given),2.23 µM (active)
4,COc1ccc(CCNC(=O)c2cc3sccc3n2Cc2ccc(Cl)cc2)cc1OC,0.194 µM (active)
5,COc1ccc(-c2csc(NC(=O)CSc3nnc(NC4CC4)s3)n2)cc1OC,inactive
6,COc1ccc(CCNC(=O)c2cc3sccc3n2Cc2ccc(F)cc2)cc1OC,0.499 µM (active)
7,O=C(NC1CCCc2c1cnn2-c1ccc(F)cc1F)c1cccc(F)c1F (stereo not given),0.315 µM (active)
8,O=C(NC1CCCc2c1cnn2-c1ccc(F)cc1F)c1cccc(Cn2cccn2)c1 (stereo not given),0.125 µM (active)
9,S=C(Nc1cc(Cl)ccc1Oc1ccccc1)N1CCN(c2ncccn2)CC1,12.5 µM (active)
10,O=C(NC1CCCc2c1cnn2-c1cc(F)cc(F)c1)c1ccc(F)cc1Cl (stereo not given),2.23 µM (active)
11,CCOc1ccc(CCNC(=O)c2cc3sccc3n2Cc2ccc(-n3cncn3)cc2)cc1OCC,0.177 µM (active)
12,O=C(NC1CCCc2c1cnn2-c1ccc(F)cc1F)c1cccc(=O)[nH]1 (stereo not given),7.91 µM (active)
13,CCOc1ccc(CCNC(=O)c2cccc(C(=O)c3ccccc3)c2)cc1OCC,15.8 µM (active)
14,O=C(NC1CCCc2c1cnn2-c1ccc(F)cc1F)c1ccccn1 (stereo not given),8.7 nM (active) and 7.9 nM (active)
15,CCOc1ccc(CCNC(=O)c2cc3sccc3n2Cc2ccc(Cl)c(F)c2)cc1OCC,0.0063 µM (active)
16,CC(=O)NCc1ccc(-c2csc(NC(=O)Cc3cccs3)n2)cc1,inactive
17,O=C(NC1CCCc2c1cnn2-c1ccc(F)cc1F)c1cccs1 (stereo not given),0.0177 µM (active)
18,COc1ccc(-c2csc(NC(=O)CSc3nnc(Nc4ccccc4)s3)n2)cc1,0.628 µM (active)
19,CCOc1ccc(CCNC(=O)C2COc3ccccc3O2)cc1OCC (stereo not given),11.2 µM (active)
20,CCOc1ccc(CCNC(=O)c2cc3sccc3n2CCc2ccccc2)cc1OCC,0.0281 µM (active)

row,SMILES,Potency
1,CC(C)(C)OC(=O)NC1CCCc2c1cnn2-c1ccc(F)cc1F (stereo not given),0.888 µM (active)
2,O=C(NC1CCCc2c1cnn2-c1cc(F)cc(F)c1)c1cccc2nccnc12 (stereo not given),3.45 µM (active)
3,O=C(N[C@H]1CCCc2c1cnn2-c1ccc(F)cc1F)c1ccccn1,7.91 µM (active)
4,O=C(NC1CCCc2c1cnn2-c1ccc(F)cc1F)c1ccn[nH]1 (stereo not given),2.81 µM (active)
5,CCOc1ccc(CCNC(=O)c2cc3sccc3n2Cc2ccccc2)cc1OCC,0.0353 µM (active)
6,CCOC(=O)C1CCN(C(C)C(=O)NC(=O)NC2CCCCC2)CC1 (stereo not given),inactive
7,CN(C)CC(=O)NC1CCCc2c1cnn2-c1ccc(F)cc1F (stereo not given),inactive
8,CCOc1ccc(CCNC(=O)c2cc3sccc3n2Cc2cccc(C)c2)cc1OCC,0.004 µM (active)
9,COc1ccc(CCNC(=O)c2cc3sc(C)cc3n2C)cc1OC,2.81 µM (active)
10,O=C(NC1CCCc2c1cnn2-c1ccc(F)cc1F)C1CCCCN1 (stereo not given),inactive
11,CCn1c(C(=O)NCCc2ccc(OC)c(OC)c2)cc2sc(Cl)cc21,9.71 µM (active)
12,O=C(Cc1ccccc1)NC1CCCc2c1cnn2-c1ccc(F)cc1F (stereo not given),inactive
13,O=C(CSc1nnc(NCc2ccccc2)s1)Nc1nc(-c2cccc(Br)c2)cs1,1.25 µM (active)
14,CCOc1ccc(CCNC(=O)c2cc3sccc3n2Cc2ccc(OC(F)F)cc2)cc1OCC,0.0063 µM (active)
15,CC1=C(C(=O)NC2CCCc3c2cnn3-c2ccc(F)cc2F)OCCO1 (stereo not given),0.0158 µM (active)
16,Cc1cccc(Nc2nnc(SCC(=O)Nc3nc(-c4ccc(F)cc4)cs3)s2)c1,0.628 µM (active)
17,CCOc1ccc(CCNC(=O)c2cc3ccccc3n2C)cc1OCC,7.91 µM (active)
18,Cc1ccc(C)c(-c2csc(NC(=O)CSc3nnc(Nc4ccc(OC(F)(F)F)cc4)s3)n2)c1,inactive
19,CCn1c(C(=O)NCCc2ccc(OC)cc2)cc2sccc21,inactive
20,COc1ccc(-c2csc(NC(=O)Cc3cccs3)n2)cc1,25 µM (active)
